Source: PubChem BioAssay (The Scripps Research Institute Molecular Screening Center)
In the library only some 3.5% were active in any assay of this set; here they are far more common.
TEAD-YAP inh – TEAD-YAP interaction inhibition; inhibition, % at 9.12 µM; actives 1.4% (n = 640,000); HEK-TIYL cells, TEAD-Gal4/YAP UAS-luciferase luminescence; in the data active = inhibition above about 32%;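 also: 0% = median of test compound wells and 100% = reference inhibitor wells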
FBW7 act – activators of human E3 ligase FBW7 | Q969H0 | AlphaScreen FBW7–phospho-cyclin E peptide binding, activator screen | normalized activity (activation), % at 26.1 µM | actives 0.13% (n = 650,000) | AID 1259310; in the data active = normalized activity above about 1.9%;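 also: purified mutant Fbw7 with reduced substrate affinity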
GPR151 activ – activators of human GPR151; PathHunter beta-arrestin GPR151 cells, luminescence; activation, % at 11.2 µM; actives 1% (n = 650,000); in the data active = activation above about 4.9%;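 also: 0% = median of compound wells and 100% = cells with positive control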
Target sequence (Q8TDV0 whole entry, looked up): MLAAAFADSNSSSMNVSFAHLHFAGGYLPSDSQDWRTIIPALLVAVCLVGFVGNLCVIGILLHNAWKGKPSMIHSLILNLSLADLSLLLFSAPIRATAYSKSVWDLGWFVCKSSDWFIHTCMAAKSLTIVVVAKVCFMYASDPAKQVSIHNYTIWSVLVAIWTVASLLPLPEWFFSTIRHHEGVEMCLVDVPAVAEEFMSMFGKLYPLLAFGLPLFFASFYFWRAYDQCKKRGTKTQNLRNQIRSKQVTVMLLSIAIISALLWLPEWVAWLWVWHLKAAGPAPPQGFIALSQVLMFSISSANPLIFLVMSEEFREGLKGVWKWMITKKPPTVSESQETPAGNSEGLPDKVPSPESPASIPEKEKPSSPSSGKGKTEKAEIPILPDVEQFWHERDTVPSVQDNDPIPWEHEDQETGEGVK
MITF inh – inhibitors of human MITF; AlphaScreen MITF homodimerization, bead proximity signal; inhibition, % at 2.6 µM; actives 0.91% (n = 650,000); AID 1259374; in the data active = inhibition above about 50%;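 also: 0% = vehicle wells with protein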
GPR151 conf act – confirmation of human GPR151 activators; shares compounds with GPR151 activ; GPR151 PathHunter beta-arrestin cells, luminescence, 90 min; % of EA-reagent control over plate median; activation, % at 11.2 µM; 6,700 tested, under 10 active;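 active = mean percent activation across replicates above the confirmation screen cutoff of 4.91%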
GPR119 ag – activates human GPR119 in a GPR151 counter-screen. shares compounds with GPR151 activ. GPR119 PathHunter beta-arrestin cells, luminescence, 90 min; 0 = compound-well median, 100 = enzyme-acceptor control. activation, % at 11.2 µM. actives 0.3% (n = 6,700);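 active = mean percent activation in the counterscreen above 29.09%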;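 also: counterscreen on off-target GPR119 to flag nonselective hits from the GPR151 activator screen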
Starred values were filed as active, the others as inactive; . = not tested or not shown; ! = not active in a repeat.

SMILES	TEAD-YAP inh	FBW7 act	GPR151 activ	MITF inh	GPR151 conf act	GPR119 ag
CCOC(=O)c1cc(-c2ccccc2)oc1CN1CCOCC1	7.1	-0.1	8.9*	19.1	-0.2	7.5
CCN(CC)c1nc(NCCCN2CCCC2=O)nc(NCCCN2CCCC2=O)n1	-0.3	0.0	0.5	5.5	.	.
O=C(Nc1ccc(I)cc1)Nc1ccc2c(c1)OCO2	-29.9	0.0	5.8*	-1.0	-0.8	-11.9
CN(C(=O)COc1cc(=O)n(C)c2ccccc12)c1ccccc1	-5.8	-0.1	0.2	8.1	.	.
Cc1ccc(C)c(S(=O)(=O)N/N=C(\CCC(=O)O)c2cccs2)c1	7.0	0.1	-0.6	-5.5	.	.
CCOc1cccc(CNn2cnnc2)c1OCc1ccccc1	2.2	0.0	5.5*	3.1	0.9	8.9
c1ccc(CNc2ncnc3sccc23)nc1	-5.3	0.2	-0.6	8.8	.	.
CC(=O)c1c(C)n(C)c2ccc(OC(=O)c3cccc(Br)c3)cc12	-4.5	-0.3	-1.5	0.2	.	.
Cc1ccc(N2CC(C(=O)NNC(=S)NCCN3CCOCC3)CC2=O)cc1 (stereo not drawn)	-3.4	0.2	3.2	-2.1	.	.
COc1ccc(OC)c(C2C(C#N)=C(N)Oc3c2c(=O)[nH]c2ccccc32)c1 (stereo not drawn)	-4.7	0.2	0.3	1.5	.	.
COc1ccc(CC2(CCC(=O)NCc3cnn(C)c3C)CCC(=O)N2)c(F)c1 (stereo not drawn)	-1.4	0.3	5.1*	-7.1	1.1	10.0
Fc1ccc(-n2cc(-c3ccccc3)c3c(Nc4ccccc4)ncnc32)cc1	-2.0	-0.1	0.3	-0.4	.	.
CC1=NN(c2ccccc2)C(=O)/C1=C\c1ccc(N(C)C)c(Br)c1	8.9	-0.2	-0.2	13.5	.	.
CCOc1ccc(Nc2nc3c(c(=O)[nH]c(=O)n3C)n2CC(=O)OC)cc1	-2.6	0.5	-1.9	10.9	.	.
CC(=O)Oc1ccc(C2Nc3c(C(=O)O)ccc([N+](=O)[O-])c3C3C=CCC32)cc1 (stereo not drawn)	-1.8	-0.7	-1.2	19.0	.	.
c1nnn(CC2CCOCO2)n1 (stereo not drawn)	7.1	0.1	14.6*	11.9	0.1	-4.9
COc1ccc(S(=O)(=O)Nc2cc(C(=O)N(C)Cc3ccccc3)ccc2N2CC3CC(C2)c2cccc(=O)n2C3)cc1 (stereo not drawn)	-1.1	-0.1	-0.3	9.2	.	.
CC(=O)c1ccc(NC(=O)Nc2ccc(CC(=O)O)cc2)cc1	-3.2	0.1	6.6*	-3.3	0.4	8.7
COc1ccccc1Nc1nc(Cl)ccc1[N+](=O)[O-]	-8.5	0.1	5.0*	0.9	0.2	1.7
O=C(Nc1c(F)cccc1F)c1ccc(Cl)cc1	-0.9	-0.2	7.7*	3.0	-0.6	-0.5
COc1ccc(CCN2C(=O)NC(NC(C)=O)(C(F)(F)F)C2=O)cc1OC (stereo not drawn)	3.3	0.4	5.0*	12.4	-0.2	-9.1
O=C(C1CCCO1)N(c1ccc(Cl)cc1)C1C=CS(=O)(=O)C1 (stereo not drawn)	-9.4	0.0	9.6*	9.9	0.5	1.5
Cc1ccc(NC(=O)c2nccnc2CO)c(Cl)c1	-33.2	-0.2	2.3	4.6	.	.
Clc1ccc(CSc2ncnc3nc[nH]c23)cc1	-4.0	0.2	6.6*	10.2	-0.4	-4.6
O=C1NC2=C(C(=O)OC2)C(c2ccc(F)c(F)c2)N1 (stereo not drawn)	8.6	-0.1	2.3	-1.5	.	.
SMILES	TEAD-YAP inh	FBW7 act	GPR151 activ	MITF inh	GPR151 conf act	GPR119 ag
Cc1cc(Nc2ccc(Oc3ccccc3)cc2)nc(Nc2ccccn2)n1	-14.9	-0.2	5.9*	-11.5	0.1	-2.1
CC(=O)Nc1nc2ccc(C(N)=O)cc2s1	-27.0	-1.3	-2.1	-11.9	.	.
CC(C)c1ccc(N2C(=O)NC(=O)/C(=C/c3ccc(O)cc3)C2=O)cc1	7.6	0.1	-1.8	11.8	.	.
C/C(=N\NC(=O)c1cccc(Cl)c1)C1CC1	-53.9	0.1	8.9*	18.6	1.6	13.8
COc1cc(-c2nnc(CSc3nnc(C)n3C)o2)cc(OC)c1OC	6.0	0.0	0.6	2.5	.	.
Cc1ccc(-c2oc3ccccc3c(=O)c2OC(=O)CN2C(=O)c3ccccc3C2=O)cc1	-17.0	0.0	11.2*	20.4	-1.1	-5.5
Cc1cccc(C(=O)Nc2ccc(F)cc2F)c1[N+](=O)[O-]	-8.3	-0.1	10.9*	0.6	0.5	7.0
COc1ccccc1NC(=O)[C@H]1O[C@@H]2OC(C)(C)O[C@@H]2[C@H]2OC(C)(C)O[C@H]21	8.4	0.0	6.9*	-4.9	1.6	10.1
Cc1nc2ncnn2c(N2CCC(C(=O)Nc3ccc(F)cc3)CC2)c1C	8.4	-0.3	5.4*	-11.3	0.2	8.6
CCCn1c(-c2cccc([N+](=O)[O-])c2)nc2c(c(=O)c3ccccc3n2C)c1=O	-13.9	0.1	-0.5	0.8	.	.
CC(=O)NNc1cccc(Cl)c1	3.9	0.0	6.1*	-10.2	-0.5	-3.0
O=CN1CCN(Cc2c(F)cccc2F)CC1	-1.2	-0.1	0.1	2.1	.	.
Clc1ccccc1CN1CCN(c2ncccn2)CC1	-4.1	0.1	-0.2	20.8	.	.
COc1ccc(Cl)cc1NC(=O)c1cnn2c1NC(c1ccc(OC)c(OC)c1)CC2C(F)(F)F (stereo not drawn)	-17.8	0.0	8.6*	3.3	0.8	8.6
COCCCn1c(-c2ccc(C(C)(C)C)cc2)n[nH]c1=S	-9.7	-0.2	12.3*	0.4	0.3	-12.4
CCCn1c(-c2nc(OC)cc(OC)n2)n[nH]c1=S	1.3	-0.2	7.0*	-11.2	-1.3	-5.6
CCOc1ccc(Cl)cc1S(=O)(=O)N1CCN(c2ccc(F)cc2)CC1	11.5	-0.1	5.0*	2.4	-0.1	-3.4
CS(=O)(=O)c1cnc(N)nc1-c1cc(N2CCOCC2)nc(N2CCOCC2)n1	12.0	0.5	-2.0	13.2	.	.
Cc1cnc(N2CCC(N3CCOCC3)CC2)nc1NCCN(C(C)C)C(C)C	1.1	0.2	6.7*	-9.0	-0.8	6.3
COc1cccc(C(=O)Nc2nc3ccccc3n2C)c1	19.9	0.0	-6.9	-2.6	.	.
CCOC(=O)c1c(-c2ccccc2)csc1NC(=O)CCN1CCN(C)CC1	1.6	-0.2	0.2	50.2	.	.
